Holding throughout (assay): NCI-60 one-dose screen, 48 h (100 = growth as untreated, 0 = no growth, -100 = all killed)
Assay [1] concerns SK-MEL-2 melanoma. As to conditions: 10 µM unless noted.
For assay [2], the system named is EKVX NSCLC. The settings on record: 10 µM unless noted.
Assay [3] deals with SN12C renal. The settings on record: 10 µM unless noted.
In assay [4] the test system is UO-31 renal. The settings on record: 10 µM unless noted.
The subject of assay [5] is ACHN renal. As to conditions: 10 µM unless noted.
Assay [6] has as its system CAKI-1 renal. As to conditions: 10 µM.
Assay [7] relates to A498 renal. As to conditions: 10 µM unless noted.
For assay [8], the system named is CCRF-CEM leukemia. As to conditions: 10 µM unless noted.
Assay [9] concerns MOLT-4 leukemia. The settings on record: 10 µM unless noted.
Assay [10] deals with SR leukemia. As to conditions: 10 µM unless noted.
Assay [11] has as its system RPMI-8226 leukemia. The settings on record: 10 µM unless noted.
The subject of assay [12] is OVCAR-8 ovarian. As to conditions: 10 µM unless noted.
Assay [13] deals with OVCAR-5 ovarian. As to conditions: 10 µM unless noted.
Assay [14] deals with OVCAR-4 ovarian. As to conditions: 10 µM unless noted.
For assay [15], the system named is SK-OV-3 ovarian. The settings on record: 10 µM unless noted.
For assay [16], the system named is IGROV1 ovarian. The settings on record: 10 µM unless noted.
Assay [17] relates to OVCAR-3 ovarian. The settings on record: 10 µM unless noted.
Assay [18] deals with NCI/ADR-RES ovarian. As to conditions: 10 µM unless noted.
Assay [19] has as its system HS 578T breast. The settings on record: 10 µM unless noted.

SMILES strings stand for the structures. Compounds without any hit were thinned out: in the full panel of roughly 83,000, 20% have a hit.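 Step 1: grow cells in 96-well plates. Step 2: add test compound at a single concentration. Step 3: incubate 48 h. Step 4: record percent growth.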 A number with no mark means an inactive call. The source made the active and inactive calls. How the source made its calls: active means growth percent below 10; inactive means the rest.

Take `O=C(NCCNc1nccc(-c2c(-c3cccc(O)c3)nc3sccn23)n1)c1ccccc1O`: the growth in assay [1] was 13.9%; in [2], 66.8%; in assay [3] it was 48%; in assay [4], 34.6%; in assay [5] it was 46.1%; in assay [6], 24.3%. Also, the growth is 104% in assay [7]; 18.9% in assay [8]; 46.2% in assay [9]; 63.2% in assay [10]; 11.6% in assay [11]; 41.3% in assay [12]. The growth in [13] was 88.7%; in assay [14], 96.2%; in assay [15] it was 60.5%; in assay [16], 31.6%; in assay [17], 60.2%; in assay [18] it was 73.6%.

`C[C@]12O[C@H]1[C@H](O)c1c(cc(O)c3c1C(=O)c1cccc(O)c1-3)C2=O`: the growth in [1] was 99.3%; in [2], 97.8%; in assay [3], 88.8%; in assay [4], 91.1%; in [5], 99.3%; in assay [6], 99.9%. In addition, the growth was 86.4% in [7]; 92% in assay [8]; 86.6% in assay [9]; 93.6% in assay [10]; 93.6% in [11]; 98.1% in assay [12]. Besides, the growth in assay [13] was 106%; in [14], 92.4%; in assay [15], 97.9%; in assay [16], 102%; in assay [17] it was 106%; in assay [19], 93.9%. In addition, the growth in assay [18] is 107%.

On to `Cc1ccc[n+](CC(=O)c2cccc3ccccc23)c1`, for which the growth in assay [1] was 106%; in assay [2], 95.9%; in [3] it was 102%; in [4], 89.5%; in [5] it was 103%; in assay [6], 100%. Besides, the growth in assay [7] was 90%; in assay [8], 101%; in assay [9], 98%; in [10] it was 112%; in [11] it was 101%; in assay [12] it was 114%. Also, the growth was 98.6% in [13]; 103% in assay [14]; 96.9% in assay [15]; 98.6% in assay [17]; 106% in assay [19]; 108% in [18].

In the case of `O=C(Nc1ccc(-n2cc(-c3ccncc3)c(-c3ccc(O)c(Cl)c3)n2)cc1)c1ccc(Cl)c(Cl)c1`, the growth is 20.2% in [1]; 47.7% in assay [2]; 58.3% in [3]; 23% in [4]; 20.6% in assay [5]; 18.6% in assay [6]. Moreover, the growth in assay [7] is 79.6%; in assay [8], 16.5%; in assay [9], 32.3%; in assay [10] it was 18.6%; in assay [11] it was -27.7% (active); in assay [12], 25.7%. The growth in [13] is 71.2%; in assay [14], 78.9%; in assay [15] it was 66.6%; in assay [16], 61.5%; in assay [18], 24.9%.

For `COc1ccc(-c2nn(-c3ccc(NC(=O)c4ccc(Cl)c(C(F)(F)F)c4)cc3)cc2-c2ccncc2)cc1Cl`, the growth in assay [1] was 4.6% (active); in assay [2], 34.8%; in assay [3], 44.3%; in assay [4] it was -26.8% (active); in assay [5], 27.3%; in assay [6], -33.6% (active). Besides, the growth in assay [7] is -5.21% (active); in assay [8], 23.4%; in assay [9], 1.35% (active); in assay [10], 7.78% (active); in assay [11] it was -38.2% (active); in assay [12], 46.5%. Also, the growth is 46.5% in [13]; 93.9% in [14]; 58.1% in assay [15]; 44.8% in assay [16]; 24% in [17]; 35.7% in [18].

For `O=S1(=O)N(CCNc2nccc(-c3c(-c4cccc(O)c4)nc4sccn34)n2)CCN1Cc1ccccc1`, the growth in [1] is 19.2%; in [2], 90.9%; in [3], 64.1%; in [4], 43.8%; in assay [5] it was 41.1%; in assay [6], 39.4%. For the same molecule, the growth is -20.9% (active) in assay [7]; 31.9% in assay [8]; 63.1% in assay [9]; 55.4% in assay [10]; 47.4% in assay [11]; 48.3% in assay [12]. In addition, the growth is 113% in assay [13]; 110% in assay [14]; 52.9% in assay [15]; 51.9% in [16]; 64.9% in assay [17]; 74% in [18].

As to `CCN1CCN(Cc2ccc(NC(=O)Nc3cccc(-n4ccc5c(NC(=O)c6ccccc6)nccc54)c3)cc2C(F)(F)F)CC1`, the growth in assay [1] is 90.6%; in [2], 89.8%; in assay [3], 95.7%; in [4] it was 72.3%; in assay [5], 96%; in [6], 81%. In addition, the growth in [7] was 90%; in [8], 78.7%; in assay [9], 112%; in assay [10] it was 64.3%; in [11], 99.1%; in assay [12], 91%. The growth is 101% in [13]; 95.8% in [14]; 78.3% in assay [15]; 74.8% in assay [16]; 57.3% in assay [17]; 92.1% in [18].

For `COC1=C(OC)C(=O)C=CC1=O`, the growth was 112% in assay [1]; 121% in [2]; 103% in [3]; 89.1% in [4]; 103% in assay [5]; 115% in [6]. The growth in assay [7] was 120%; in assay [8], 46%; in assay [9] it was 12.6%; in [10], 38.1%; in assay [11], 91.4%; in assay [12], 110%. Further, the growth in [13] was 116%; in [14], 102%; in [15], 114%; in assay [16], 96.5%; in assay [17] it was 83.6%; in assay [18], 109%.

The values above are taken from PubChem BioAssay (NCI).
